The list is not random: actives were taken first. Their share in the collection is about 2.9%.
D3 antag – D3 dopamine receptor (human) antagonism | P35462 | D3R cells, DiscoveRx beta-arrestin luminescence, antagonist mode; stronger effect = lower value | max response, negative = inhibition, % | 360,000 compounds, 2.5% hits | AID 652054; in the data active = max response below about -50%; inconclusive = no clear call, values can overlap the other calls
Target sequence (P35462 whole entry, looked up): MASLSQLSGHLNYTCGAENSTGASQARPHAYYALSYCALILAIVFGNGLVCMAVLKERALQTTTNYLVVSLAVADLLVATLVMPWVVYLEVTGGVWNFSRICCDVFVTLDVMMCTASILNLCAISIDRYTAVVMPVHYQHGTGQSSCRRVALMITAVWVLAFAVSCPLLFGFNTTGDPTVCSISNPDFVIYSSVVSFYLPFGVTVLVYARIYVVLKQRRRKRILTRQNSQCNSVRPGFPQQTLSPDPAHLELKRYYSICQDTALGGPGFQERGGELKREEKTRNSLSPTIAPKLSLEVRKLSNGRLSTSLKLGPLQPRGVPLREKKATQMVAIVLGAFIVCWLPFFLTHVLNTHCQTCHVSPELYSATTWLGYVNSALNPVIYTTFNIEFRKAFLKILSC
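Cells plated overnight at 1500 cells/well, then exposed to library compounds with dopamine controls for 90 minutes at 37 degrees C. DiscoveRx reagent added for 30–60 minutes at room temperature; luminescence read, quantitative HTS format.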
TRPML1 blocker – blocks the human TRPML1 channel | Q9GZU1 | TRPML1-inducible cells, Ca2+ dye fluorescence, FDSS; stronger effect = lower value; inhibition of EC80 agonist-evoked calcium signal | activity change, negative = inhibition, % (no concentration beside the values) | 390,000 compounds, 0.02% hits; in the data active = activity change below about -50%; inconclusive = between about -30% and that limit;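 also: stimulus is agonist 54-4 at its EC80 concentration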
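Calcium fluorescence in TRPML1-DL cells induced overnight with Tet: a 110 s read after compound pin addition, then a 110 s antagonist read after challenge with 54-4 at 4 uM final (EC80).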
TRPML1 agonist – human mucolipin-1 channel agonism. 410,000 compounds, 0.12% hits. activation, % (test concentration not listed). TRPML1-expressing cells, Ca2+ dye fluorescence, FDSS; in the data active = activation above about 50%; inconclusive = mostly about 30% to 49%
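Agonist activity was taken from a 110 s kinetic Ca2+ dye read on the FDSS after pinning compounds onto TRPML1-DL cells. The cells were seeded at 1,500/well with Tet inducer, incubated about 16 h, then dye-loaded at room temperature.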
DRD3 agonist – D3 dopamine receptor (human) agonism; 410,000 compounds, 0.58% hits; max activation, %; D3R DiscoveRx beta-arrestin cells, luminescence, 90 min; in the data active = max activation above about 30%
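Agonist mode: compounds and dopamine controls were applied to plated cells for 90 min at 37 degrees C after an overnight attachment at 1500 cells/well. Luminescent read-out followed 30 - 60 minutes at room temperature with DiscoveRx detection reagent.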
Numbers stand for hits; n = inactive; u = inconclusive; x = no result shown; ! = not active in a repeat.

SMILES	D3 antag	TRPML1 blocker	TRPML1 agonist	DRD3 agonist
CC(=O)N(CCCc1ccc(C(C)(C)C)cc1)CCCN(C)C	n	n	n	n
FC(F)(F)c1nc2nc(Cl)c(Cl)nc2n1CCCN1CCOCC1	-57	n	n	n
NNc1nc(-c2ccccc2Cl)nc2ccccc12	-92	n	n	n
Cc1cccc2c1N(CCCOc1ccccc1)C(=O)C2=O	-50	n	n	n
CCC(c1nnnn1C1CCCC1)N1CCN(C/C=C/c2ccccc2)CC1 (configuration not stated)	-61	x	n	n
CCOc1ccccc1NC(=O)CN1C(=O)CC(c2ccco2)Sc2ccccc21 (configuration not stated)	x	n	n	n
Cc1cc(C)c2c(-n3cccc3)c(C(=O)O)sc2n1	n	n	n	n
CN(C)c1ccc(/C=C/C(=O)c2cccnc2)cc1	n	n	115	n
O=C(OCc1ccc(F)cc1)c1ccc2c(c1)-c1ccccc1C2=O	n	n	n	n
CC(NC(=O)C1CC1)C(c1cccs1)N1CCN(c2ccccc2)CC1 (configuration not stated)	n	n	n	n
O=C(Nc1ccccc1)c1nnsc1S(=O)c1ccc(Cl)cc1 (configuration not stated)	-58.9	n	n	n
CC(C)c1ccc(Nc2nc(Nc3ccc(Cl)cc3)nc(N3CCOCC3)n2)cc1	x	x	n	x
Cc1ccc(C(=O)O)cc1NC(=S)NC(=O)c1ccc(-c2ccccc2)cc1	-52.4	n	n	n
COc1ccc2[nH]c(C)c(C(=O)CN(C)CC(OC)OC)c2c1	x	x	n	x
CN(C)C(CNC(=O)c1ccc(Cl)c(S(=O)(=O)N2CCCCCC2)c1)c1ccccc1 (configuration not stated)	-80.7	n	n	n
Cc1nc(Nc2ccccc2)c2oc3ccc(Cl)cc3c2n1	n	n	n	93
Cc1cc2ccccc2c[n+]1CC(=O)c1ccc(F)cc1	x	x	n	x
COc1ccccc1N1CCN(CCCNc2cc(=O)n(C)c(=O)n2C)CC1	-62	n	n	n
CCOc1ccc(CCNC(=O)c2cc(C)nc3c2c(C)nn3-c2cccc(F)c2)cc1	x	n	n	63
O=C1C=C(NC2=CC3OC(c4ccccc4)OCC3OC2=O)CCC1 (configuration not stated)	-72	n	n	n
O=C1NC(=S)N/C1=C/c1cc([N+](=O)[O-])ccc1O	-107	n	n	n
CC(C)CCNC(=O)Cn1nc(N2CCN(c3ccccc3)CC2)ccc1=O	x	n	n	n
CC1CCCN(CCOCCSc2ccccc2)C1 (configuration not stated)	-72.6	n	n	n
CCCC(=O)Nc1ccc(NC(=O)CCc2ccccc2)cn1	-56	n	n	n
CC1Nc2ncnc(N3CCc4ccccc4C3)c2N(Cc2ccc(Br)cc2)C1=O (configuration not stated)	-55.4!	n	n	n
SMILES	D3 antag	TRPML1 blocker	TRPML1 agonist	DRD3 agonist
O=C(c1ccc(Br)s1)N1CCN(C/C=C/c2ccccc2)CC1	-75	n	n	n
Cc1coc2c(C)c3oc(=O)c(CCC(=O)NCCCn4ccnc4)c(C)c3cc12	-69	x	x	n
CC1=Nc2ccccc2/C1=C/c1ccc(N(C)C)cc1	x	x	n	x
CCOc1cc2[nH]c(=O)n(CCCCC(=O)N3CCN(c4ccccc4)CC3)c(=O)c2cc1OCC	x	n	n	n
COc1ccc(S(=O)(=O)N2CCCCC2)cc1NC(=O)c1ccc2c(c1)OCO2	n	n	n	n
C(=Nc1ccc(/C=C/c2ccnc3ccccc23)cc1)c1ccco1	x	x	n	x
COc1cccc(CNC(=O)CCc2c(C)c3ccc(O)c(C)c3oc2=O)c1	x	n	n	n
Nc1nc(NCc2ccc(F)cc2)c2[nH]cnc2n1	x	x	n	x
CCCCOc1ccc(C(=O)NCC2(N3CCN(C)CC3)CCCCC2)cc1	x	n	n	n
Brc1ccc2nc(-c3ccco3)c(Cc3ccsc3)n2c1	n	x	n	n
C#CCOCCOCCOCCNc1nc(N2CCN(C(=O)[C@H]([C@@H](C)CC)n3cc(CCCCN)nn3)CC2)nc(N2CCN(C(=O)[C@H](CCCCN)n3cc(CCC(=O)O)nn3)CC2)n1	n	n	n	n
O=C(NCCCN1CCc2ccccc2C1)Nc1ccc(Br)cc1	-55	n	n	n
COc1ccc(N=Nc2cc(C)c(O)c(CN3CCCCC3)c2)cc1	n	n	n	n
O=C(NNS(=O)(=O)c1ccc(Cl)cc1)c1cccs1	-61.5	n	n	n
CN(C)c1ccc(/C=C/C(=O)c2ccc(O)cc2)cc1	n	n	87	n
COc1ccc(-c2nn3c(-c4cc(-c5ccccc5)n[nH]4)nnc3s2)cc1	x	x	n	x
CC1CCN(CC(O)CN2c3ccccc3Sc3ccccc32)CC1 (configuration not stated)	-103	n	n	n
COc1ccc(C(=O)Nc2nc(-c3ccc([N+](=O)[O-])cc3)c(-c3ccc(OC)cc3)s2)cc1	-52	n	n	n
COc1ccccc1CN=C1NC(=O)C(CC(=O)Nc2ccc(C(C)=O)cc2)S1 (configuration not stated)	n	n	n	53
CN1CCN(C(=O)c2ccccc2N(Cc2ccccc2)S(=O)(=O)c2ccccc2)CC1	-60	u	n	n
CN(C)CCCOC(=O)c1ccc(Cl)cc1Cl	u	n	n	n
CN[C@H](CC(C)C)C(=O)N[C@H]1C(=O)N[C@@H](CC(N)=O)C(=O)N[C@H]2C(=O)N[C@H]3C(=O)N[C@H](C(=O)N[C@@H](C(=O)O)c4cc(O)cc(O)c4-c4cc3ccc4O)[C@H](O)c3ccc(c(Cl)c3)Oc3cc2cc(c3O[C@@H]2O[C@H](CO)[C@@H](O)[C@H](O)[C@H]2O[C@H]2C[C@](C)(N)C(O)[C@H](C)O2)Oc2ccc(cc2Cl)[C@H]1O (some centres not stated)	x	x	x	n
COc1ccc(Cl)cc1NC(=O)C(C)n1nnc2sc3c(c2c1=O)CCCC3 (configuration not stated)	x	n	n	n
O=c1c(O)c(-c2cccs2)oc2ccc(Cl)cc12	n	n	59	n
CSCC[C@H](NC(=O)c1ccc(Cl)c(S(=O)(=O)N2CCCC2)c1)c1nc2ccccc2[nH]1	-52.0	n	n	n
SMILES	D3 antag	TRPML1 blocker	TRPML1 agonist	DRD3 agonist
O=c1c2cc(N3CCOCC3)ccc2[nH]c(=S)n1CCCN1CCCC1	-72.9	n	n	n
CN(C)c1ccc(NC(=O)CN2CCC(C(=O)c3ccc(F)cc3)CC2)cc1	-82	n	n	n
Cc1nn(-c2ccccc2)c(-n2cccc2)c1C(=O)N1CCN(c2ccccc2)CC1	x	n	n	n
COc1cccc(C(=O)CC2(O)C(=O)Nc3ccc(Cl)cc32)c1 (configuration not stated)	x	n	n	n
O=C(CN1C(=O)C2(SCC(=O)N2c2cccc(Cl)c2)c2ccccc21)NCCc1ccccc1 (configuration not stated)	x	n	n	n
CCC(=O)N1CCc2cc(Br)cc(S(=O)(=O)N(CC)Cc3ccccc3)c21	x	n	n	n
O=C(NCCN1CCC(n2c(=O)[nH]c3ccccc32)CC1)c1ccc(F)cc1Cl	-77	x	n	n

Screens as filed in PubChem.
